# Assay results published in PubChem BioAssay.
# Results filed as inconclusive are left out. Activity calls are given as the source filed them. Unless noted, cut-off not given; nearly all actives show AC50 up to about 26 µM.
# What was measured:
# [1] = reducers of polyQ inclusions in PC12 cells, cell-based, NGF-treated PC12, GFPQ80 (AID 1614); conditions: PC12 NGF-treated GFP-polyQ80 inclusion reduction;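 further: lower means fewer inclusions and 0 means no inclusions at all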
# [2] = growth inhibition of DIPG glioma cells, dose response, cell-based, SU-DIPG-XIII, MIPE4.0, CellTiter-Glo, qHTS (AID 1347061; cut-off not given, nearly all actives have AC50 up to about 37 µM;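 further: cells exposed to compound for 48 hours before readout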); conditions: SU-DIPG-XIII viability, CellTiter-Glo ATP luminescence
# [3] = growth inhibition of DIPG glioma cells, dose response, cell-based, SU-DIPG-XIII, MIPE5.0, CellTiter-Glo, qHTS (AID 1347064; cut-off not given, nearly all actives have AC50 up to about 23 µM;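 on AC50: cells exposed to compound for 48 hours before the viability read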); conditions: SU-DIPG-XIII viability, CellTiter-Glo ATP luminescence
# [4] = viability loss in pontine glioma line – cell-based, SU-DIPG-XXV, MIPE5.0, CellTiter-Glo, qHTS, dose response (AID 1347065); conditions: CellTiter-Glo ATP luminescence;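 further: cells exposed to compound for 48 hours before ATP readout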
# [5] = SU-DIPG-VI glioma cell viability, MIPE4.0 library, CellTiter-Glo luminescence, qHTS (AID 1347066; cut-off not given, nearly all actives have AC50 up to about 30 µM;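 further: cells exposed to compound for 48 hours before readout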); conditions: CellTiter-Glo ATP luminescence
# [6] = JHH-DIPG-1 glioma cell viability, MIPE5.0 library, CellTiter-Glo luminescence, qHTS (AID 1347067); conditions: JHH-DIPG-1 glioma viability, CellTiter-Glo ATP luminescence;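 further: cells exposed to compound for 48 hours before readout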
# [7] = SU-DIPG-XXV glioma cell viability, MIPE5.0 library, qHTS (AID 1347068; cut-off not given, nearly all actives have IC50 up to about 30 µM;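 on IC50: cells exposed to compound for 48 hours before viability readout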)
# [8] = growth inhibition of DIPG glioma cells, dose response, cell-based, SU-DIPG-XVII, MIPE5.0, CellTiter-Glo, qHTS (AID 1347060); conditions: SU-DIPG-XVII viability, CellTiter-Glo ATP luminescence;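 on AC50: cells exposed to compound for 48 hours before viability readout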
# [9] = molecular target: ATP-dependent translocase ABCB1 (Homo sapiens) (UniProt P08183); assay: MDR1 (ABCB1) efflux transporter inhibition, cell-based (AID 377; in the data active means fluorescence slope change above about 50%); conditions: MDR1-expressing cells, fluorescent substrate accumulation slope; stronger effect = higher value; concentration not given here
# [10] = growth inhibition of DIPG glioma cells, dose response, cell-based, SU-DIPG-IV, MIPE4.0, CellTiter-Glo, qHTS (AID 1347063; cut-off not given, nearly all actives have AC50 up to about 30 µM;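 further: compound exposure lasted 48 hours before the viability readout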); conditions: SU-DIPG-IV viability, CellTiter-Glo ATP luminescence
# [11] = inhibitors of Cryptococcus chitosan production, flow cytometry, Cibacron Brilliant Red staining (AID 1347148; call rule not given here;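 further: compound exposure lasted three days at 37 degrees C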); conditions: Cryptococcus neoformans chitosan, stronger effect = lower value; at 10 µM unless noted
# Chain of ATP-dependent translocase ABCB1 (Homo sapiens) (P08183 whole entry, looked up): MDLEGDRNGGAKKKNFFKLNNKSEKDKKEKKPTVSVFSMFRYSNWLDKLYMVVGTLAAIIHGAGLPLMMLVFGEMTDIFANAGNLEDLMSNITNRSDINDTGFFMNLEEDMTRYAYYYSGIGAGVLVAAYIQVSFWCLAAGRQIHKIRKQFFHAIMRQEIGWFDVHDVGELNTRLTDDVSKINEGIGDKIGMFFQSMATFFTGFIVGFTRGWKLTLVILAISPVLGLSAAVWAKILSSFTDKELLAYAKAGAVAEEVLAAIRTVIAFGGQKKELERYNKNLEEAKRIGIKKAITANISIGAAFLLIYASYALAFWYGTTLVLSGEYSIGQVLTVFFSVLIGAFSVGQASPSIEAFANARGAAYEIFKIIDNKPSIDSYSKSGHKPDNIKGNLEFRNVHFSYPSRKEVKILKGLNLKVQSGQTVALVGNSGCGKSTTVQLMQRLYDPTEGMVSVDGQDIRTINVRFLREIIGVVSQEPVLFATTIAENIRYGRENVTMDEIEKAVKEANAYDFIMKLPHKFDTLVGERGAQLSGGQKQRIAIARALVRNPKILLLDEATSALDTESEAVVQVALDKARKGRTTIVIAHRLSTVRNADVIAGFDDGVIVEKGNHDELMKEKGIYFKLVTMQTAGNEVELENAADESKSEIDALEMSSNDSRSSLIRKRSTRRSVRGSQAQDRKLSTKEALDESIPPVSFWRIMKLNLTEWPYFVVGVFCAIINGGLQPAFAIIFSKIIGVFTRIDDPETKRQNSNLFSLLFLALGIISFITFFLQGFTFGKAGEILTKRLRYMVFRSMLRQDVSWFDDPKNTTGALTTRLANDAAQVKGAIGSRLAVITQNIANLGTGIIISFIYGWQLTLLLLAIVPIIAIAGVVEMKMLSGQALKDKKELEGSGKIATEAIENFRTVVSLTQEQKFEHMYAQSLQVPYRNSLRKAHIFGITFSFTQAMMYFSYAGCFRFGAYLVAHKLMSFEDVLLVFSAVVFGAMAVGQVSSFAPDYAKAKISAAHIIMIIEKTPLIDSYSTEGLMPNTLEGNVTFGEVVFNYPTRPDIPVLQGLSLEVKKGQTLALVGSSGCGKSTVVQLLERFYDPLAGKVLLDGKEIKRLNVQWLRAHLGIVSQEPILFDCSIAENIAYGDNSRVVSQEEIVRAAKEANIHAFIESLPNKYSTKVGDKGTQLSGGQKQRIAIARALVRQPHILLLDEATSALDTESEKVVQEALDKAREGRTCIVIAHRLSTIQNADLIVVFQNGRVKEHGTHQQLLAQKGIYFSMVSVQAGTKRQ
structure (smiles),measurement,setting,value
CC(C(=O)O)c1ccc(-c2ccccc2)c(F)c1 (stereo not drawn),inclusion score,[1],2
same,AC50,[2],16.6 µM (active)
same,outcome,[3],inactive
same,outcome,[4],inactive
same,outcome,[5],inactive
same,outcome,[6],inactive
same,outcome,[7],inactive
CCc1ccc(CCOc2ccc(CC3SC(=O)NC3=O)cc2)nc1 (stereo not drawn),outcome,[8],inactive
same,outcome,[3],inactive
same,outcome,[4],inactive
same,outcome,[5],inactive
same,outcome,[6],inactive
C[N+]1(C)CCCC(OC(=O)C(O)(c2ccccc2)c2ccccc2)C1 (stereo not drawn),fluorescence slope change,[9],13% (inactive)
same,inclusion score,[1],2
CC(C)NCC(O)COc1ccc(CC(N)=O)cc1 (stereo not drawn),inclusion score,[1],2
CC(C)[N+]1(C)C2CCC1CC(OC(=O)C(CO)c1ccccc1)C2 (stereo not drawn),outcome,[10],inactive
same,outcome,[5],inactive
CNCCC=C1c2ccccc2CCc2ccccc21,fluorescence slope change,[9],145% (active)
COc1ccc2c3c1O[C@H]1C[C@@H](O)C=C[C@@]31CCN(C)C2,fluorescence slope change,[9],9.8% (inactive)
same,inclusion score,[1],2
same,outcome,[2],inactive
same,outcome,[10],inactive
same,outcome,[5],inactive
CCCC1O[C@@H]2C[C@H]3[C@@H]4CCC5=CC(=O)C=C[C@]5(C)[C@H]4[C@@H](O)C[C@]3(C)[C@]2(C(=O)CO)O1 (stereo partly drawn),fluorescence slope change,[9],56.9% (active)
C[C@H](CCC(=O)O)[C@H]1CC[C@H]2[C@@H]3[C@@H](O)C[C@@H]4C[C@H](O)CC[C@]4(C)[C@H]3CC[C@]12C,outcome,[8],inactive
same,outcome,[10],inactive
same,outcome,[4],inactive
same,outcome,[5],inactive
same,outcome,[6],inactive
same,outcome,[7],inactive
OC[C@H]1O[C@@H](Oc2cc(O)cc(/C=C/c3ccc(O)cc3)c2)[C@H](O)[C@@H](O)[C@@H]1O,outcome,[4],inactive
same,outcome,[5],inactive
same,outcome,[6],inactive
same,outcome,[7],inactive
Nc1ccn([C@@H]2O[C@H](CO)[C@@H](O)C2O)c(=O)n1 (stereo partly drawn),AC50,[8],0.263 µM (active)
same,outcome,[2],inactive
same,outcome,[3],inactive
same,outcome,[4],inactive
same,outcome,[6],inactive
same,outcome,[7],inactive
CCN1CCN(C(=O)N[C@@H](C(=O)N[C@@H]2C(=O)N3[C@@H]2SC(C)(C)[C@@H]3C(=O)O)c2ccccc2)C(=O)C1=O,fluorescence slope change,[9],1.5% (inactive)
Cc1ccc(N(CC2=NCCN2)c2cccc(O)c2)cc1,fluorescence slope change,[9],72.4% (active)
same,inclusion score,[1],2
same,outcome,[8],inactive
same,outcome,[2],inactive
same,outcome,[3],inactive
same,outcome,[4],inactive
same,outcome,[5],inactive
same,fold fluorescence,[11],4.52 [at 177.7 µM] (inactive)
CC(CCc1ccccc1)NCC(O)c1ccc(O)c(C(N)=O)c1 (stereo not drawn),inclusion score,[1],2
Cn1cc[nH]c1=S,fluorescence slope change,[9],21.6% (inactive)
same,inclusion score,[1],2
CC[C@H](C)C(=O)O[C@H]1CCC=C2C=C[C@H](C)[C@H](CC[C@@H]3C[C@@H](O)CC(=O)O3)[C@H]21,AC50,[8],6.61 µM (active)
same,AC50,[6],23.5 µM (active)
C[C@]12CC[C@@H]3c4ccc(O)cc4CC[C@H]3[C@@H]1CC[C@@H]2O,outcome,[3],inactive
same,outcome,[4],inactive
same,outcome,[5],inactive
same,fold fluorescence,[11],5.13 [at 183.6 µM] (inactive)
CN(C)CCC(c1ccc(Cl)cc1)c1ccccn1 (stereo not drawn),fluorescence slope change,[9],220% (active)
same,inclusion score,[1],2
CC(=O)N=c1sc(S(N)(=O)=O)nn1C,fluorescence slope change,[9],65.4% (active)
same,inclusion score,[1],2
C=CC1=C(C(=O)O)N2C(=O)[C@@H](NC(=O)/C(=N\O)c3csc(N)n3)[C@H]2SC1 (stereo in doubt),outcome,[10],inactive
same,outcome,[5],inactive
CC(=O)O[C@]1(C(C)=O)CC[C@H]2[C@@H]3C[C@H](C)C4=CC(=O)CC[C@]4(C)[C@H]3CC[C@@]21C,outcome,[10],inactive
same,outcome,[5],inactive
same,outcome,[6],inactive
same,outcome,[7],inactive
O=c1cc(-c2ccccc2)oc2cc(O)c(O)c(O)c12,outcome,[2],inactive
same,outcome,[10],inactive
CC/C(=C(\c1ccccc1)c1ccc(OCCN(C)C)cc1)c1ccccc1,fluorescence slope change,[9],142% (active)
same,AC50,[8],17.1 µM (active)
same,AC50,[10],26.4 µM (active)
same,AC50,[3],13.5 µM (active)
same,AC50,[4],19.1 µM (active)
same,AC50,[5],23.5 µM (active)
same,AC50,[6],21.5 µM (active)
same,IC50,[7],17.1 µM (active)
same,fold fluorescence,[11],8.26 [at 134.6 µM] (inactive)
NCCc1cnc[nH]1,inclusion score,[1],2
same,outcome,[8],inactive
same,outcome,[2],inactive
same,outcome,[3],inactive
same,outcome,[4],inactive
same,outcome,[5],inactive
same,outcome,[6],inactive
same,outcome,[7],inactive
same,fold fluorescence,[11],5.22 [at 449.9 µM] (inactive)
CCCCCCCCCCCC1=C(O)C(=O)C=C(O)C1=O,outcome,[2],inactive
same,AC50,[10],0.0526 µM (active)
same,outcome,[7],inactive
COc1cc(CNC(=O)CCCC/C=C/C(C)C)ccc1O,outcome,[8],inactive
same,outcome,[2],inactive
same,outcome,[10],inactive
same,outcome,[5],inactive
same,outcome,[6],inactive
same,outcome,[7],inactive
same,fold fluorescence,[11],7.26 [at 163.7 µM] (inactive)
COc1c(C)c2c(c(O)c1C/C=C(\C)CCC(=O)O)C(=O)OC2,inclusion score,[1],1
same,AC50,[8],0.742 µM (active)
same,outcome,[5],inactive
same,fold fluorescence,[11],7.43 [at 156.1 µM] (inactive)
O=c1cc(-c2ccc(O)cc2)oc2cc(O)cc(O)c12,inclusion score,[1],1.5
same,AC50,[8],16.6 µM (active)
same,AC50,[10],2.96 µM (active)
same,AC50,[3],16.6 µM (active)
O=C(O)c1cccnc1C(=O)O,inclusion score,[1],2
CN1C[C@H](C(=O)N[C@]2(C)O[C@@]3(O)[C@@H]4CCCN4C(=O)[C@H](Cc4ccccc4)N3C2=O)C[C@@H]2c3cccc4[nH]cc(c34)C[C@H]21,fluorescence slope change,[9],122% (active)
